Targets with a hit are over-represented here; the source holds about 7,900 in all. About 0.6% of all pairs of compound and target were hits. A number with no mark means an inactive call.
What was measured:
Assay in all cases: log2 fold change, soluble protein after heating vs DMSO (PISA); higher = thermal stabilisation; K562 cells, 10 uM, 30 min; active = over 0.2 and 3.5 SD of the protein, either way, in both replicates (recomputed)
[1] = compound: CC[C@@H]1C(=O)N(C)c2cnc(Nc3ccc(C(=O)NC4CCN(C)CC4)cc3OC)nc2N1C1CCCC1
Summary of the method: (§1)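 Thermal stability values are relative to control samples and come from duplicates. They are expressed as log2 fold changes. For measurement, K562 cells (2×10^6 cells/mL) received 10 μM compound for 30 min, and aliquots were heated for 3 min over 48°C-58°C, pooled, and extracted at 4°C in PBS with 0.5% NP-40. Soluble protein, the supernatant after 21,000xg for 90 min, was quantified by TMTpro 16plex LC-MS/MS with equalised channel sums.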

volasertib = compound: CC[C@@H]1C(=O)N(C)c2cnc(Nc3ccc(C(=O)N[C@H]4CC[C@H](N5CCN(CC6CC6)CC5)CC4)cc3OC)nc2N1C(C)C [volasertib]
Summary of the method: as §1

[2] = compound: CC[C@H](C)N1C=C(C2=C(C=C(C=C21)C3=CN=C(C=C3)N4CCNCC4)C(=O)NCC5=C(C=C(NC5=O)C)C)C
Summary of the method: as §1

epoxomicin = compound: CC[C@H](C)[C@@H](C(=O)N[C@@H]([C@@H](C)O)C(=O)N[C@@H](CC(C)C)C(=O)[C@]1(CO1)C)NC(=O)[C@H]([C@@H](C)CC)N(C)C(=O)C [epoxomicin]
Summary of the method: as §1

[3] = compound: CCn1c(C(=O)N(C2CC2)C2CC2)cc2c3c(ncn3C)c(Nc3cc(C)n(C)n3)nc21
Summary of the method: as §1

[4] = compound: CCn1cc(-c2ccnc3[nH]c(-c4cccc(CN(C)C)c4)cc23)c(-c2ccc(NC(=O)N(C)C)cc2)n1
Summary of the method: as §1

[5] = compound: CN1C2=C(C3=C1C(=O)N(N=C3)CC4=CC(=CC=C4)N)SC(=C2)S(=O)C
Summary of the method: as §1

[6] = compound: CN1CCC(CNc2ccc3ncc(-c4cccc(OC(F)(F)F)c4)n3n2)CC1
Summary of the method: as §1

[7] = compound: CN(C)CC(=O)Nc1ccc2[nH]c(=O)c3ccccc3c2c1
Summary of the method: as §1

rosiglitazone = compound: CN(CCOC1=CC=C(C=C1)C[C@H]2C(=O)NC(=O)S2)C3=CC=CC=N3 (racemic) [rosiglitazone]
Summary of the method: as §1

UniProt Q96DX7, sequence (Q96DX7 whole entry, looked up): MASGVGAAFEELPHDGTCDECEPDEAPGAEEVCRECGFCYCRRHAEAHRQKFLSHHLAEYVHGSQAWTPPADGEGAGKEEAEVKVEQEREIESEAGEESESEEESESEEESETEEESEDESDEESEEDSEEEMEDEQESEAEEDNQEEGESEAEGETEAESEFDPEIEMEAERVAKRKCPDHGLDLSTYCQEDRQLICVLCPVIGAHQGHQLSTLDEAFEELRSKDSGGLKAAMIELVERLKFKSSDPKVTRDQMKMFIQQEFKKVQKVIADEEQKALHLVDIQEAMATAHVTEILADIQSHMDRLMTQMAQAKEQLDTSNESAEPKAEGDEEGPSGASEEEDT
UniProt Q99816, sequence (Q99816 whole entry, looked up): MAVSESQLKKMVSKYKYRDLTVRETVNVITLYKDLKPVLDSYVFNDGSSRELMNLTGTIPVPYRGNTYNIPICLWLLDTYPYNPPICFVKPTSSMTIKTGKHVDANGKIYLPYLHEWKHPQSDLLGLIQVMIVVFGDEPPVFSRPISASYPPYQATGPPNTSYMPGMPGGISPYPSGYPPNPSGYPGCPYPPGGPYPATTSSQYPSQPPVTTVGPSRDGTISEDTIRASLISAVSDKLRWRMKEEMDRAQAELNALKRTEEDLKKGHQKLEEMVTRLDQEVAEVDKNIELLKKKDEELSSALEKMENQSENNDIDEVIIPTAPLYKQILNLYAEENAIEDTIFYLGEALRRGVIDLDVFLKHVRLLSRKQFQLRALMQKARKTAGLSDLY
UniProt Q96K49, sequence (Q96K49 whole entry, looked up): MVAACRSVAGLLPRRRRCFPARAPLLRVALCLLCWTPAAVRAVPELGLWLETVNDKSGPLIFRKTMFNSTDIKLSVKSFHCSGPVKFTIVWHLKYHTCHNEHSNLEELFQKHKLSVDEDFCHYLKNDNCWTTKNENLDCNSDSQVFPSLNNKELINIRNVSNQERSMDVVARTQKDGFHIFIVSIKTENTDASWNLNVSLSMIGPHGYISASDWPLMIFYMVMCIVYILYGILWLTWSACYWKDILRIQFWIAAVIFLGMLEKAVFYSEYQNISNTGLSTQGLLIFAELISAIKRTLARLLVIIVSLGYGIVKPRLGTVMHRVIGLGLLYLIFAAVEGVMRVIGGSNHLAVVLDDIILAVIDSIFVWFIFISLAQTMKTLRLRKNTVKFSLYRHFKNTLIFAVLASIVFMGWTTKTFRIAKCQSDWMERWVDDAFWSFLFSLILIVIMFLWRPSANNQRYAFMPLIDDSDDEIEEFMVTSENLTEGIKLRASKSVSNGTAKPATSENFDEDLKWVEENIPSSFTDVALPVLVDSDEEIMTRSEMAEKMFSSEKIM
UniProt Q9NX01, sequence (Q9NX01 whole entry, looked up): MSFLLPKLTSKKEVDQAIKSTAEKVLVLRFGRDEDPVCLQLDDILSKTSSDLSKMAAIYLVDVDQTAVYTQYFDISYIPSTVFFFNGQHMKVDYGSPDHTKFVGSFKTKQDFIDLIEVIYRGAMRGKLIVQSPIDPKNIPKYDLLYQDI
UniProt Q93008, sequence (Q93008 whole entry, looked up): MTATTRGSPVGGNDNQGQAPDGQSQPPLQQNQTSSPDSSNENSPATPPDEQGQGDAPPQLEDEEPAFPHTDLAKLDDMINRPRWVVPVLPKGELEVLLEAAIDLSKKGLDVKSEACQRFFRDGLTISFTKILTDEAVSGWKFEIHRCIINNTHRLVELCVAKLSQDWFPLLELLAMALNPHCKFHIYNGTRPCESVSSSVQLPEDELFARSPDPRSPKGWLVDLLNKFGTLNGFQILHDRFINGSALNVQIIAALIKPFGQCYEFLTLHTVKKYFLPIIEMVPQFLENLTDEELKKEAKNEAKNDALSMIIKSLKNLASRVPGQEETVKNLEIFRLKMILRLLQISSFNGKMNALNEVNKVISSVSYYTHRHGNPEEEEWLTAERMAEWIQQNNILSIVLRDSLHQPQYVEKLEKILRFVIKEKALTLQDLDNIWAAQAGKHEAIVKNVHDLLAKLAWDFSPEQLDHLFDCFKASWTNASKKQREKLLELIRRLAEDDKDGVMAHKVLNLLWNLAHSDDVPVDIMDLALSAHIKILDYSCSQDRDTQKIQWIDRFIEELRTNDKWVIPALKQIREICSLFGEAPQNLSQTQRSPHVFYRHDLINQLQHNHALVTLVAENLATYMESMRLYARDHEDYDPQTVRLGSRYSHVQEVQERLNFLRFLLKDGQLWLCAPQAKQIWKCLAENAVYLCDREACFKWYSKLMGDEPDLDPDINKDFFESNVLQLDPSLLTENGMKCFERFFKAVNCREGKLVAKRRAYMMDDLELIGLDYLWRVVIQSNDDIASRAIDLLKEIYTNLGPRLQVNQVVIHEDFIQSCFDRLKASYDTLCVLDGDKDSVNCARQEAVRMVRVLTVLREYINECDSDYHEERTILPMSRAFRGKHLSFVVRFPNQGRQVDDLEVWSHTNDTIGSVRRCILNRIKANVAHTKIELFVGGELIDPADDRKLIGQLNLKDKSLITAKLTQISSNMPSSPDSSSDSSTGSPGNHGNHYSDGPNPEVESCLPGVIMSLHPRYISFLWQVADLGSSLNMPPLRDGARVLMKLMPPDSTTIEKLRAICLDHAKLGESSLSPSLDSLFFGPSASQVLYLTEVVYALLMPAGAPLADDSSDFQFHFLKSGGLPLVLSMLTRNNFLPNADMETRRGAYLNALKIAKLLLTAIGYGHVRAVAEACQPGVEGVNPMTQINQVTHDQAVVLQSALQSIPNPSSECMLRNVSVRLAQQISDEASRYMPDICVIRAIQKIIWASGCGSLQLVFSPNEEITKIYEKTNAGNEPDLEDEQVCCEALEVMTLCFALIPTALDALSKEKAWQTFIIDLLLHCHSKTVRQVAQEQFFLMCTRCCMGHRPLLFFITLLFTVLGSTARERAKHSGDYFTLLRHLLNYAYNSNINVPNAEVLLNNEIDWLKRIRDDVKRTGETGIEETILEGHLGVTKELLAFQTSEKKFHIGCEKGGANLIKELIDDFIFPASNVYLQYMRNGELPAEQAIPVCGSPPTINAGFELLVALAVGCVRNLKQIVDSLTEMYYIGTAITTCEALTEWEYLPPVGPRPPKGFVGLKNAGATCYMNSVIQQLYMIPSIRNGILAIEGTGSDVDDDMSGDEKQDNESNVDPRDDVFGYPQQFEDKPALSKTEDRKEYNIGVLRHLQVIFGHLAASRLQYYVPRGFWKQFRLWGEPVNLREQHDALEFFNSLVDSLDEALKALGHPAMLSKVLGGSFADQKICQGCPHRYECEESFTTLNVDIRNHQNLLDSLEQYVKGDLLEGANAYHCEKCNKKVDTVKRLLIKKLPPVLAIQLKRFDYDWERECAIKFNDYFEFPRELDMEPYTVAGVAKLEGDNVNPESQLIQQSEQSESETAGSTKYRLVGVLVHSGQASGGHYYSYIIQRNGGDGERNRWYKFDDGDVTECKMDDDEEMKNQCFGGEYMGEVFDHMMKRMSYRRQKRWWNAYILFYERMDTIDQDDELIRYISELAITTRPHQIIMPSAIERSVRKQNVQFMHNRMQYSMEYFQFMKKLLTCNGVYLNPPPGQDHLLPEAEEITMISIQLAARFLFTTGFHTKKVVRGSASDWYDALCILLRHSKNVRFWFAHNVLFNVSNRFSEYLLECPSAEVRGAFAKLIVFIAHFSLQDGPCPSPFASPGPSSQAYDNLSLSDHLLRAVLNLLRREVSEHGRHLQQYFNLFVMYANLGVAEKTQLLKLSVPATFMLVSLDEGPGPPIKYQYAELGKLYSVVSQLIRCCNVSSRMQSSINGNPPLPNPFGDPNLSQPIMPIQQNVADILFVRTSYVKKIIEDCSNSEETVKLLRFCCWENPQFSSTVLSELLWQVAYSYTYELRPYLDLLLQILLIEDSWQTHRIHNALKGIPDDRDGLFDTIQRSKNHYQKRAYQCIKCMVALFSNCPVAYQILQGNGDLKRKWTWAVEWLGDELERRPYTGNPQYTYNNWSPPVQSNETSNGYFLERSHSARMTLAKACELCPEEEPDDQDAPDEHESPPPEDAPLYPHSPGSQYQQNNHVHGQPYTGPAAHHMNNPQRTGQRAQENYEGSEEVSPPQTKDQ
UniProt Q9BQB6, sequence (Q9BQB6 whole entry, looked up): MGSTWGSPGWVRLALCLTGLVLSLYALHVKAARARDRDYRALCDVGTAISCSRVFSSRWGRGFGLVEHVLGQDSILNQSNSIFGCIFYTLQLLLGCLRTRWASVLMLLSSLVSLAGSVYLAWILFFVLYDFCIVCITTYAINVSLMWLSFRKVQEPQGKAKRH
UniProt P02585, sequence (P02585 whole entry, looked up): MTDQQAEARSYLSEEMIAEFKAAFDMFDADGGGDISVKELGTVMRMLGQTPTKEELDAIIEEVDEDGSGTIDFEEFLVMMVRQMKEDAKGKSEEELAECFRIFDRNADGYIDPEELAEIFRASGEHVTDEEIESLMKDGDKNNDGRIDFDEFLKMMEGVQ
UniProt Q5VZI3, sequence (Q5VZI3 whole entry, looked up): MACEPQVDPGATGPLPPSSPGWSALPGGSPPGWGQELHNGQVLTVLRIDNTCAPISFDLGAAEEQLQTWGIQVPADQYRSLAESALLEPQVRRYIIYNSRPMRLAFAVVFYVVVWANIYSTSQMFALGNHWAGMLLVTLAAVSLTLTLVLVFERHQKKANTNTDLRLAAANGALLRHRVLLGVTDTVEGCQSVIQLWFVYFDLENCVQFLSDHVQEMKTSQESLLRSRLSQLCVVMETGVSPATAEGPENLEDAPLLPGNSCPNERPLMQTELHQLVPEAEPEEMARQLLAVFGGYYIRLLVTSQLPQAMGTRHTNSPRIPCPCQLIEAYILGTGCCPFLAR
UniProt A6NIH7, sequence (A6NIH7 whole entry, looked up): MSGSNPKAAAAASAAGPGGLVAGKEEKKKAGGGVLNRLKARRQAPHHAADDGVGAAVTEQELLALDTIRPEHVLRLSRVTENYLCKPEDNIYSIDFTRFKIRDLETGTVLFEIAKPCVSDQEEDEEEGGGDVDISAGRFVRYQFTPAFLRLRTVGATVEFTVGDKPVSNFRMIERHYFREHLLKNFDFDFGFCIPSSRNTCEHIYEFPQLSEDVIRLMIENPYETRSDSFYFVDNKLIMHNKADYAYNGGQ

Target	log2 fold change [1]	log2 fold change (volasertib)	log2 fold change [2]	log2 fold change (epoxomicin)	log2 fold change [3]	log2 fold change [4]	log2 fold change [5]	log2 fold change [6]	log2 fold change [7]	log2 fold change (rosiglitazone)
TMEM104 (UniProt Q8NE00)	-0.019	0.043	-0.033	-0.19	-0.027	0.204	0.12	0.018	–	–
VRK1 (UniProt Q99986)	-0.184	-0.159	0.102	0.169	-0.107	-0.06	-0.028	-0.03	0.135	0.105
UBE4A isoform 2 (UniProt Q14139)	-0.126	-0.584 (active)	0.123	0.087	-0.114	-0.055	0.159	-0.436 (active)	0.053	0.05
WDR46, A0A0G2JJL1	0.388	0.37	-0.068	-0.451	-0.108	–	0.215	–	-0.183	-0.177
UBE2D1 (UniProt P51668)	-0.123	-0.333 (active)	-0.024	–	0.037	-0.045	-0.109	-0.095	0.017	0.099
VDAC1 (UniProt P21796)	0.019	0.063	-0.013	0.012	0.023	-0.009	-0.022	0.055	-0.005	–
TRIM44 (UniProt Q96DX7)	0.003	-0.028	-0.024	–	0.014	0.005	-0.069	0.041	-0.004	0.035
TSG101 (UniProt Q99816)	-0.137	-0.268 (active)	0.036	0.065	-0.011	-0.021	-0.018	-0.124	0.002	0.023
UGGT1 (UniProt Q9NYU2)	-0.01	-0.058	0.03	-0.006	0.019	0.002	0.008	0.049	-0.024	-0.004
UCHL5 isoform 3 (UniProt Q9Y5K5)	-0.008	-0.617 (active)	0.126	0.293	0.107	–	–	–	0.074	0.062
VPS72 isoform 2 (UniProt Q15906)	-0.261	0.135	-0.072	-0.107	0.101	–	0.043	–	-0.052	0.041
VPS53 isoform 4 (UniProt Q5VIR6)	-0.095	-0.358 (active)	0.033	0.041	-0.094	0.022	0.016	-0.128	0.007	0.023
VARS2, A0A0G2JL52	-0.024	0.001	0.08	0.011	0.006	-0.013	-0.016	-0.126	0.007	0.03
VPS35L (UniProt Q7Z3J2)	0.021	-0.365 (active)	-0.038	0.003	-0.014	0.071	-0.076	-0.099	0.005	0.072
USP48 isoform 8 (UniProt Q86UV5)	-0.55 (active)	-0.84 (active)	0.144	-0.058	-0.03	-0.047	-0.013	-0.459	0.195	0.064
TXNL4B (UniProt Q9NX01)	0.075	-0.111	-0.036	–	-0.015	-0.069	0.051	-0.053	0.186	0.056

Target	log2 fold change [1]	log2 fold change (volasertib)	log2 fold change [2]	log2 fold change (epoxomicin)	log2 fold change [3]	log2 fold change [4]	log2 fold change [5]	log2 fold change [6]	log2 fold change [7]	log2 fold change (rosiglitazone)
TMEM128 (UniProt Q5BJH2)	-0.076	-0.005	0.015	0.003	0.006	–	-0.033	–	0.149	0.032
TNNC2 (UniProt P02585)	0.042	0.07	-0.031	-0.037	0.016	0.04	-0.053	-0.015	-0.006	0.006
WASHC5 (UniProt Q12768)	-0.109	-0.268	0.09	0.049	-0.061	0.035	-0.006	-0.114	0.045	0.008
TMEM87B (UniProt Q96K49)	-0.088	-0.148	0.092	0.018	0.002	-0.103	-0.143	-0.436 (active)	-0.016	0
VPS50 (UniProt Q96JG6)	-0.168	-0.415 (active)	0.08	0.009	-0.037	-0.026	0.036	-0.101	0.009	0.008
XIAP (UniProt P98170)	-0.135	-0.457 (active)	0.094	0	-0.029	0	-0.101	-0.131	0.071	0.043
VKORC1 (UniProt Q9BQB6)	-0.006	-0.079	-0.088	–	-0.078	0.008	0.03	-0.09	0.072	0.033
TMEM179B (UniProt Q7Z7N9)	0.05	0.052	0.029	-0.44 (active)	0.026	0.039	–	-0.128	–	-0.027
USO1 isoform 2 (UniProt O60763)	-0.108	-0.254 (active)	0.025	0.043	0.001	-0.018	-0.059	-0.111	0.015	0.044
TMEM8A (UniProt Q9HCN3)	-0.11	0.008	-0.108	–	0.068	-0.037	0.082	-0.104	-0.031	0.009
TTI2 (UniProt Q6NXR4)	-0.173	-0.414 (active)	0.021	0.085	-0.016	–	0.03	–	0.09	-0.01
TMEM268 isoform 3 (UniProt Q5VZI3)	-0.088	-0.005	0.112	0.536 (active)	0.093	0.013	0.025	-0.123	–	0.098
UNC119B (UniProt A6NIH7)	-0.168	0.066	-0.224	–	-0.134	-0.104	0.004	0.047	-0.023	0.001
TMEM9B (UniProt Q9NQ34)	0.035	-0.192	-0.011	0.109	0.035	0.049	–	-0.054	-0.023	0.037
USP9X (UniProt Q93008)	-0.108	-0.382 (active)	0.038	0.01	-0.027	-0.056	-0.028	-0.21	0.01	0.037
TMEM184C (UniProt Q9NVA4)	-0.03	–	0.033	0.087	–	0.08	-0.237	-0.492 (active)	-0.013	0.088

— the supplement of paper PMC10849652
